TGFb inhibitor: inhibitors of TGF-b signaling; HepG2 CAGA-GFP TGF-b/SMAD3 reporter, GFP fluorescence, 18 h; TGF-beta stimulated, 500 pg/mL final; Potency, µM (titrated, usually from 46.1 µM), without a hit: at the top dose activity, negative = inhibition, usual class: inhibitors; 410,000 tested, 1.2% active; note: % is set by controls: 0 for no effect and ±100 for the full control effect; nearly all actives have a fitted effect of over 65% in size
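Per well, imaged GFP fluorescence of HEPG2 CAGA-GFP cells gives the signal; cells get compound, then TGF-beta (500 pg/mL final), 18 h at 37 degrees C; %Activity versus -TGF-beta and +DMSO controls.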
HepG2 tox: HepG2 cytotoxicity, counter-screen for TGF-b inhibitors; 410,000 tested, 0.76% active; HepG2 CAGA-GFP viability, ATP luminescence, 18 h; Potency, µM (titrated, usually from 46.1 µM), inactives show at the top dose activity change, negative = cytotoxicity, hits mostly cytotoxic
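CellTiter-Glo luminescence gave cytotoxicity after 18 hours at 37 degrees C. The cells were HepG2 CAGA-GFP in 1% FBS DMEM, stimulated with 500 pg/mL TGF-beta after compound addition. %Activity was normalised to no-cell wells (complete cell-killing) and DMSO (no toxicity), and curves were fitted and classified.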
HT1080NT lethal: kills 2HG-producing HT-1080-NT fibrosarcoma cells | AID 686970 | 360,000 tested, 1.6% active | HT-1080-NT fibrosarcoma viability, CellTiter-Glo ATP luminescence, 48 h | Potency, µM (doses to about 46.1 µM), for inactives: at the highest dose activity, negative = less viability, hits mostly cytotoxic;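 note: NT is the 2HG producing partner of a matched IDH1 knockdown line; 0% = DMSO-treated cells and -100% = media-only wells without cells; nearly all actives have a fitted effect of over 55% in size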
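Viability of the 2HG-overproducing fibrosarcoma line after 48 hours of compound exposure at 37 degrees C was determined by luminescence with CellTiter-Glo, and concentration-effect curves were then fitted and categorized.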
ATXN viability: viability counter-screen for ATXN expression inhibitors; S2 cells (HEK-293 line with an ATXN2-luciferase reporter) viability, CellTiter-Fluor protease fluorescence, 24 h; Potency, µM (doses to about 56.7 µM), actives largely listed as cytotoxic; 400,000 tested, 0.49% active; AID 651635; note: nearly all actives have a fitted effect of over 40% in size
HT1080 IDH1KD tx: toxicity to HT-1080 IDH1 knockdown cells (counter line); Potency, µM (doses to about 46.1 µM), without a hit: at the top dose activity, negative = toxicity, most hits filed as cytotoxic; HT-1080 IDH1 knockdown viability, ATP luminescence, 48 h; 360,000 tested, 2% active;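 note: 0% = DMSO wells and -100% = cell-free medium wells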
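Using the IDH1-knockdown HT-1080 line run in the same batch and compound series as the NT line, viability after 48 h at 37 °C was determined by CellTiter-Glo luminescence and expressed as % activity.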
ATXN2 expr inh: inhibitors of ATXN2 expression | 360,000 tested, 0.72% active | Potency, µM (top dose mostly 57 µM), inactives show at the highest dose activity change, negative = inhibition, most hits filed as inhibitors | HEK-293 ATXN2-luciferase reporter, luminescence, 24 h | AID 1745845; note: % is set by controls: 0 for no effect and ±100 for the full control effect; nearly all actives have a fitted effect of over 55% in size
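ATXN2-luciferase reporter cells (luciferase flanked by upstream and downstream ATXN2 gene portions) were treated 24 h at 37 °C with compounds at up to 57 uM. SteadyGlo luminescence gave expression; GF-AFC fluorescence gave viability.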
An asterisk follows results filed as active; [ ] = another dose, or the depositor's remark. Most compounds without a hit are left out; they make up all but 3.8% or so of the library. Calls come from the whole dose curve; as a rule, active = well fitted curve in the direction sought with a large enough effect; inconclusive = small, poorly fitted or top-dose-only effect, or another doubt; inactive = no such curve, though single readings can be large; an effect the other way counts as inactive or inconclusive. Potency is the fitted concentration of half-maximal effect.

`CCOC(=O)c1cnc(Nc2nc3ccccc3o2)nc1CSc1nnc(C)s1` gave TGFb inhibitor 2%, HepG2 tox -21%, HT1080NT lethal -20%, ATXN viability inactive, HT1080 IDH1KD tx -1% and ATXN2 expr inh -7%.
O=C(NNC1=C(C(=O)C(F)(F)F)CCC1)c1cccnc1 was read as TGFb inhibitor -4%, HepG2 tox -2%, HT1080NT lethal -1%, ATXN viability inactive, HT1080 IDH1KD tx 2% and ATXN2 expr inh -1%.
For Cn1nnc2c(NCc3ccco3)ncnc21 the results were TGFb inhibitor -2% and HepG2 tox -27%.
CC(NC(=O)CN1C(=O)NC(Cc2ccccc2)(Cc2ccccc2)C1=O)C12CC3CC(CC(C3)C1)C2 (stereo not given) was read as TGFb inhibitor -6%, HepG2 tox -61%, HT1080NT lethal 21µM*, ATXN viability inconclusive, HT1080 IDH1KD tx inconclusive and ATXN2 expr inh inconclusive.
CCOc1ccc(CCNC(=O)CN2C(=O)COc3ccc(S(=O)(=O)N4CCC(C)CC4)cc32)cc1 was read as TGFb inhibitor 0%, HepG2 tox -23%, ATXN viability inactive and ATXN2 expr inh 5%.
For O=C(N/N=C/c1cn(Cc2ccccc2)c2ccccc12)c1cccnc1 the results were TGFb inhibitor 2.8µM*, HepG2 tox -37%, HT1080NT lethal -20%, ATXN viability inactive, HT1080 IDH1KD tx -30% and ATXN2 expr inh inconclusive.
`Cc1ccc(N(C)S(=O)(=O)c2ccc(-c3cnc(C4CC4)o3)cc2)cc1` gave TGFb inhibitor 6.3µM*, HepG2 tox -5%, HT1080NT lethal inconclusive, ATXN viability inconclusive, HT1080 IDH1KD tx inconclusive and ATXN2 expr inh -3%.
`Cc1ccc(F)cc1-c1cc2nc(NCCCN(C)C)n(C)c(=O)c2s1` gave TGFb inhibitor inconclusive, HepG2 tox -72%, HT1080NT lethal 21µM*, ATXN viability inconclusive, HT1080 IDH1KD tx 15µM* and ATXN2 expr inh 32µM*.
FC(F)Sc1ccc(NC(=S)NC2CCCCC2)cc1 was read as TGFb inhibitor 11µM*, HepG2 tox -49%, HT1080NT lethal inconclusive, ATXN viability inconclusive, HT1080 IDH1KD tx inconclusive and ATXN2 expr inh inconclusive.
`CCOC(=O)c1nnc(-c2ccc(C)cc2)nc1Oc1ccccc1Cl` gave TGFb inhibitor inconclusive, HepG2 tox -17%, HT1080NT lethal 23µM*, ATXN viability inactive, HT1080 IDH1KD tx 23µM* and ATXN2 expr inh 7%.
`CCCCCCCCCCCCCCCCCCN(CCCCCCCCCCCCCCCCCC)c1ccc(/C=C/c2ccc(C=O)cc2)cc1` gave TGFb inhibitor -16% and HepG2 tox -4%.
For COc1ccc(N2CCN(C(c3ccccc3)c3nnnn3C(C)C)CC2)cc1 (stereo not given) the results were TGFb inhibitor 0% and HepG2 tox 1%.
For CC(=O)N(CC(O)CO)c1c(I)c(C(=O)NCCO)c(I)c(C(=O)NCC(O)CO)c1I (stereo not given) the results were ATXN viability inactive and ATXN2 expr inh -1%.
Screening Cc1ccc(Cl)cc1N1CCN(C(=O)CN(C2CCCCC2)S(C)(=O)=O)CC1 returned TGFb inhibitor 0%, HepG2 tox -13%, HT1080NT lethal -7%, ATXN viability inactive, HT1080 IDH1KD tx 21µM* and ATXN2 expr inh -24%.
For COc1ccc(C(=O)/C=C/Sc2nc3ccccc3o2)cc1 the results were TGFb inhibitor 10µM*, HepG2 tox 18µM*, HT1080NT lethal inconclusive, HT1080 IDH1KD tx 3.3µM* and ATXN2 expr inh inconclusive.
For O=C(CC(=O)NCc1ccc(Cl)cc1)NCc1ccc(Cl)cc1 the results were TGFb inhibitor 7%, HepG2 tox 5%, HT1080NT lethal inconclusive, ATXN viability inactive, HT1080 IDH1KD tx -10% and ATXN2 expr inh 7%.
For Cc1oc(-c2ccccc2F)nc1CS(=O)CC(=O)NCc1ccc(Cl)cc1 (stereo not given) the results were TGFb inhibitor -9%, HepG2 tox -12%, HT1080NT lethal -4%, ATXN viability inactive, HT1080 IDH1KD tx 7% and ATXN2 expr inh 15%.
Screening O=C(COc1ccccc1-c1ccccc1)N/N=C/c1cccc2ccccc12 returned TGFb inhibitor inconclusive, HepG2 tox -13%, HT1080NT lethal 1.3µM*, ATXN viability inconclusive, HT1080 IDH1KD tx 1µM* and ATXN2 expr inh 0%.
Screening CCCCNc1c(-c2ccc(OC)c(SC(C)CC)c2)nc2cc(C)ccn12 (stereo not given) returned TGFb inhibitor 11µM*, HepG2 tox 11µM*, HT1080NT lethal 21µM*, ATXN viability 32µM*, HT1080 IDH1KD tx 23µM* and ATXN2 expr inh 25µM*.
C=C1C=C(C(F)F)n2ncc(C(=O)NCc3ccc(Cl)cc3)c2N1 was read as TGFb inhibitor 2% and HepG2 tox -2%.
`OCCNCc1c(OCc2ccc(Cl)cc2)ccc2ccccc12` gave TGFb inhibitor inconclusive, HepG2 tox -96%, HT1080NT lethal 23µM*, ATXN viability inconclusive, HT1080 IDH1KD tx inconclusive and ATXN2 expr inh inconclusive.
For Cc1cn2cc(C(=O)N(C)CCO)cc(N[C@@H]3CCOc4cccc(C)c43)c2n1 the results were ATXN2 expr inh 3%.
`CCCC(=O)NC(c1ccccc1OC)c1ccc2cccnc2c1O` (stereo not given) gave TGFb inhibitor -15%, HepG2 tox -21%, HT1080NT lethal inconclusive, ATXN viability inactive, HT1080 IDH1KD tx inconclusive and ATXN2 expr inh inconclusive.
`CSc1nn(Cc2ccc(F)cc2)c(N)c1S(=O)(=O)c1ccc(Cl)cc1` gave TGFb inhibitor 10µM*, HepG2 tox 14µM*, ATXN viability inconclusive and ATXN2 expr inh inconclusive.
For Cc1cccc(NC(=O)Cc2coc3ccc4ccccc4c23)n1 the results were TGFb inhibitor -7%, HepG2 tox -25%, HT1080NT lethal inconclusive, ATXN viability inactive, HT1080 IDH1KD tx 7.1µM* and ATXN2 expr inh 0%.
`O=C1/C(=N\S(=O)(=O)c2cccs2)C([n+]2ccc(CCCc3ccccc3)cc2)=C([O-])c2ccccc21` gave TGFb inhibitor 16µM*, HepG2 tox -105%, HT1080NT lethal -28%, ATXN viability inactive, HT1080 IDH1KD tx inconclusive and ATXN2 expr inh -19%.
For O=C(NCCc1cccnc1)c1cc(COc2ccc(F)cc2F)on1 the results were TGFb inhibitor -6%, HepG2 tox -12%, HT1080NT lethal inconclusive, ATXN viability inactive and HT1080 IDH1KD tx inconclusive.
`CCC(=O)N1CCN(c2ccc(NC(=O)c3ccc(N4CCOCC4)c([N+](=O)[O-])c3)cc2)CC1` gave TGFb inhibitor -14%, HepG2 tox 11%, HT1080NT lethal 11%, ATXN viability inconclusive, HT1080 IDH1KD tx 1% and ATXN2 expr inh 5%.
For COc1cc(/C=C2\SC(=Nc3ccccc3OC)NC2=O)ccc1O the results were TGFb inhibitor 16%, HepG2 tox -20%, HT1080NT lethal 4.1µM*, ATXN viability inconclusive, HT1080 IDH1KD tx 7.3µM* and ATXN2 expr inh 0%.

Screens as filed in PubChem.
